Assay results reported in PubChem BioAssay (NCI).
This is part of a sample that, as a whole, favours compounds with a hit. Of some 83,000 tested, about 20% had one in any assay.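 Step 1: grow cells in 96-well plates. Step 2: add test compound at a single concentration. Step 3: incubate 48 h. Step 4: record percent growth.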 Active and inactive are the calls of the source. How the source made its calls: active means growth percent below 10; inactive means the rest.

Legend:
Test in all cases: NCI-60 one-dose screen, 48 h (100 = growth as untreated, 0 = no growth, -100 = all killed)
NCI-H23 lung = settings: 10 µM unless noted
NCI-H226 lung = settings: 10 µM unless noted
NCI-H322M lung = settings: 10 µM unless noted
HOP-62 NSCLC = settings: 10 µM unless noted
NCI-H460 lung = settings: 10 µM unless noted
HOP-92 NSCLC = settings: 10 µM unless noted
NCI-H522 lung = settings: 10 µM unless noted
A549/ATCC NSCLC = settings: 10 µM unless noted
786-0 renal = settings: 10 µM unless noted
COLO 205 colon = settings: 10 µM unless noted
DU-145 prostate = settings: 10 µM unless noted
K-562 leukemia = settings: 10 µM unless noted
MALME-3M melanoma = settings: 10 µM unless noted
MDA-MB-231 breast = settings: 10 µM unless noted
RXF 393 renal = settings: 10 µM unless noted
SF-268 CNS = settings: 10 µM unless noted
SF-295 CNS = settings: 10 µM unless noted
SF-539 CNS = settings: 10 µM unless noted
UACC-257 melanoma = settings: 10 µM
M14 melanoma = settings: 10 µM unless noted

Measured: growth

Cc1nn(-c2ccc(Cl)cc2)c(C)c1N=Nc1ccc2oc(=O)ccc2c1
inactive: NCI-H23 lung 82.4% | NCI-H226 lung 92.9% | NCI-H322M lung 104% | HOP-62 NSCLC 91.7% | NCI-H460 lung 64.9% | HOP-92 NSCLC 76.8% | NCI-H522 lung 81.7% | A549/ATCC NSCLC 77.6% | 786-0 renal 78.8% | COLO 205 colon 105% | DU-145 prostate 74.5% | K-562 leukemia 73.5% | MALME-3M melanoma 89.5% | MDA-MB-231 breast 77.5% | RXF 393 renal 79.4% | SF-268 CNS 85.1% | SF-295 CNS 90% | SF-539 CNS 62.1% | UACC-257 melanoma 94.6% | M14 melanoma 104%

C#C[C@]1(O)CC[C@H]2[C@@H]3CC=C4c5sc(Nc6cccc(Cl)n6)nc5CC[C@]4(C)[C@H]3CC[C@@]21C
active: HOP-62 NSCLC -8.39% | NCI-H460 lung -2.3% | HOP-92 NSCLC -5.56% | NCI-H522 lung -17.7% | 786-0 renal -54.8% | K-562 leukemia 3.91% | MALME-3M melanoma -20.2% | MDA-MB-231 breast 9.05% | RXF 393 renal -57.4% | SF-268 CNS -16.5% | SF-295 CNS -70.2% | SF-539 CNS -60.2% | UACC-257 melanoma -64.3% | M14 melanoma -22.8%
inactive: NCI-H23 lung 16.1% | NCI-H226 lung 19.8% | NCI-H322M lung 44.5% | A549/ATCC NSCLC 18.5% | COLO 205 colon 34.5% | DU-145 prostate 24.5%

CNC(=O)c1cc(Oc2ccc3nc(NC(=O)c4ccc(CN5CCN(C)CC5)c(C(F)(F)F)c4)sc3c2)ccn1
inactive: NCI-H23 lung 51.8% | NCI-H226 lung 72.7% | NCI-H322M lung 94.5% | HOP-62 NSCLC 73.5% | NCI-H460 lung 53.2% | HOP-92 NSCLC 44.1% | NCI-H522 lung 79.3% | A549/ATCC NSCLC 66.4% | 786-0 renal 22.3% | DU-145 prostate 79.3% | K-562 leukemia 11.7% | MDA-MB-231 breast 77.5% | RXF 393 renal 46.7% | SF-268 CNS 74.6% | SF-295 CNS 36% | SF-539 CNS 25% | UACC-257 melanoma 20.4%
active: COLO 205 colon -29.9% | MALME-3M melanoma -5.19% | M14 melanoma 0.73%

O=[N+]([O-])c1ccc(-c2nnc(SCc3ccc(O)c4ncccc34)o2)cc1
active: NCI-H460 lung 8.58% | HOP-92 NSCLC -13.4% | SF-295 CNS 9.85%
inactive: NCI-H23 lung 21.5% | NCI-H226 lung 36.2% | NCI-H322M lung 40.7% | HOP-62 NSCLC 21.5% | NCI-H522 lung 17.2% | A549/ATCC NSCLC 25.8% | 786-0 renal 33% | COLO 205 colon 49.9% | DU-145 prostate 29.5% | K-562 leukemia 17.6% | MALME-3M melanoma 21.5% | MDA-MB-231 breast 38.1% | RXF 393 renal 14.8% | SF-268 CNS 27.7% | SF-539 CNS 23.5% | UACC-257 melanoma 18.6% | M14 melanoma 27.4%

Cc1csc(Nc2cccc(Nc3nc(C)cs3)c2)n1
inactive: NCI-H23 lung 58.4% | NCI-H226 lung 85% | NCI-H322M lung 96.2% | HOP-62 NSCLC 98.8% | NCI-H460 lung 76.5% | HOP-92 NSCLC 52.2% | NCI-H522 lung 73.3% | A549/ATCC NSCLC 88% | 786-0 renal 94.5% | COLO 205 colon 87.2% | DU-145 prostate 83.8% | K-562 leukemia 60.1% | MALME-3M melanoma 84.8% | MDA-MB-231 breast 79.2% | RXF 393 renal 91% | SF-268 CNS 85.2% | SF-295 CNS 66.2% | SF-539 CNS 83.8% | UACC-257 melanoma 89.7% | M14 melanoma 86%

O=C1Nc2ccc(Cl)cc2/C1=C/c1ccc(OCc2ccc(F)cc2)cc1
inactive: NCI-H23 lung 92.5% | NCI-H226 lung 96.4% | NCI-H322M lung 95.7% | HOP-62 NSCLC 107% | NCI-H460 lung 97.7% | HOP-92 NSCLC 85.6% | NCI-H522 lung 90.4% | A549/ATCC NSCLC 91.1% | 786-0 renal 98.4% | COLO 205 colon 99.4% | DU-145 prostate 95.9% | K-562 leukemia 78.4% | MALME-3M melanoma 102% | MDA-MB-231 breast 95.2% | RXF 393 renal 95.5% | SF-268 CNS 92.7% | SF-295 CNS 99% | SF-539 CNS 96% | UACC-257 melanoma 96.6% | M14 melanoma 98.1%

NNC(=O)c1sc2nc(-c3cnccn3)cc(-c3cccs3)c2c1N
inactive: NCI-H23 lung 98.6% | NCI-H226 lung 89.7% | NCI-H322M lung 74.4% | HOP-62 NSCLC 91.6% | NCI-H460 lung 103% | HOP-92 NSCLC 101% | NCI-H522 lung 101% | A549/ATCC NSCLC 102% | 786-0 renal 108% | COLO 205 colon 102% | DU-145 prostate 104% | K-562 leukemia 95.5% | MALME-3M melanoma 95.6% | MDA-MB-231 breast 79% | RXF 393 renal 102% | SF-268 CNS 93.5% | SF-295 CNS 104% | SF-539 CNS 94.9% | UACC-257 melanoma 115% | M14 melanoma 105%

CCN(CC)CCCC(C)NCC(=O)NC(c1ccc2c(c1)OCO2)c1cc(Cl)c2cccnc2c1O (stereo not given)
inactive: NCI-H23 lung 41.7% | NCI-H226 lung 41.2% | NCI-H322M lung 35.2% | HOP-62 NSCLC 21.6% | HOP-92 NSCLC 35.9% | NCI-H522 lung 37.4% | A549/ATCC NSCLC 24.1% | COLO 205 colon 17.6% | DU-145 prostate 44.2% | K-562 leukemia 10.6% | MDA-MB-231 breast 35.5% | RXF 393 renal 67.5% | SF-268 CNS 22.7% | UACC-257 melanoma 76.6%
active: NCI-H460 lung 8.77% | 786-0 renal 7.03% | MALME-3M melanoma 5.27% | SF-295 CNS -53.3% | SF-539 CNS 6.63% | M14 melanoma -9.39%

Cc1nn(-c2ccccc2)c2nc(CCl)[nH]c(=O)c12
active: 786-0 renal 4.55%
inactive: NCI-H23 lung 98.8% | NCI-H226 lung 111% | NCI-H322M lung 103% | HOP-62 NSCLC 98.3% | NCI-H460 lung 102% | HOP-92 NSCLC 117% | NCI-H522 lung 89.8% | A549/ATCC NSCLC 97.7% | COLO 205 colon 110% | DU-145 prostate 83.6% | K-562 leukemia 19.2% | MALME-3M melanoma 103% | MDA-MB-231 breast 88.4% | RXF 393 renal 99.2% | SF-268 CNS 106% | SF-295 CNS 109% | SF-539 CNS 36.9% | UACC-257 melanoma 97.9% | M14 melanoma 99%

COc1cc(/C=N/n2cnc3oc(-c4ccccc4)cc3c2=N)cc(CN2CCN(C)CC2)c1O
inactive: NCI-H23 lung 104% | NCI-H226 lung 87.3% | NCI-H322M lung 108% | HOP-62 NSCLC 88.1% | NCI-H460 lung 108% | HOP-92 NSCLC 74.9% | NCI-H522 lung 96.9% | A549/ATCC NSCLC 94.3% | 786-0 renal 62.5% | COLO 205 colon 80.9% | DU-145 prostate 110% | K-562 leukemia 26.3% | MALME-3M melanoma 113% | MDA-MB-231 breast 79.3% | RXF 393 renal 27.7% | SF-268 CNS 93.6% | SF-295 CNS 109% | SF-539 CNS 94% | UACC-257 melanoma 106% | M14 melanoma 103%

O=C(c1ccc(O)cc1)[C@@H]1[C@@H]2CCCN2[C@@]2(C(=O)N(C(=O)c3ccc(F)cc3)c3ccccc32)[C@H]1c1ccc(F)cc1
inactive: NCI-H23 lung 98.5% | NCI-H226 lung 94.3% | NCI-H322M lung 98.6% | HOP-62 NSCLC 97.4% | NCI-H460 lung 99.6% | HOP-92 NSCLC 67% | NCI-H522 lung 93.7% | A549/ATCC NSCLC 96.6% | 786-0 renal 100% | COLO 205 colon 105% | DU-145 prostate 102% | K-562 leukemia 75.7% | MALME-3M melanoma 84.2% | MDA-MB-231 breast 82.5% | RXF 393 renal 105% | SF-268 CNS 89.9% | SF-295 CNS 96.2% | SF-539 CNS 85.4% | UACC-257 melanoma 103% | M14 melanoma 95.1%

CCOC(=O)Nc1ccc(-c2nc(-c3cccc(O)c3)c(-c3ccnc(Br)c3)[nH]2)cc1
active: RXF 393 renal -9.56% | SF-295 CNS -14%
inactive: NCI-H23 lung 31% | NCI-H226 lung 40.6% | NCI-H322M lung 54.7% | HOP-62 NSCLC 25.2% | NCI-H460 lung 37.6% | HOP-92 NSCLC 38.3% | NCI-H522 lung 25.1% | A549/ATCC NSCLC 16% | 786-0 renal 20.5% | COLO 205 colon 43.6% | DU-145 prostate 57.7% | K-562 leukemia 12.5% | MALME-3M melanoma 32.4% | MDA-MB-231 breast 39.3% | SF-268 CNS 39.9% | SF-539 CNS 38.2% | UACC-257 melanoma 38.7% | M14 melanoma 35.1%

O=C1NC(=O)/C(=C/c2ccc(OCc3cc4ccccc4nc3Cl)cc2)S1
inactive: NCI-H23 lung 87.1% | NCI-H226 lung 101% | NCI-H322M lung 103% | HOP-62 NSCLC 105% | NCI-H460 lung 101% | HOP-92 NSCLC 78.6% | NCI-H522 lung 79.8% | A549/ATCC NSCLC 99.6% | 786-0 renal 93.7% | COLO 205 colon 122% | DU-145 prostate 100% | K-562 leukemia 75.2% | MALME-3M melanoma 103% | MDA-MB-231 breast 88.2% | RXF 393 renal 111% | SF-268 CNS 110% | SF-295 CNS 96.4% | SF-539 CNS 104% | UACC-257 melanoma 98% | M14 melanoma 104%

CC(=O)C1=NN(c2ccc(Cl)cc2)C(=O)CN1C
inactive: NCI-H23 lung 94.9% | NCI-H226 lung 105% | NCI-H322M lung 101% | HOP-62 NSCLC 103% | NCI-H460 lung 108% | HOP-92 NSCLC 107% | NCI-H522 lung 95.6% | A549/ATCC NSCLC 96.2% | 786-0 renal 91.2% | COLO 205 colon 106% | DU-145 prostate 107% | K-562 leukemia 114% | MALME-3M melanoma 107% | MDA-MB-231 breast 105% | RXF 393 renal 121% | SF-268 CNS 108% | SF-295 CNS 95.5% | SF-539 CNS 97.8% | UACC-257 melanoma 101% | M14 melanoma 101%

O=S(=O)(Nc1ccc(I)c(Cl)c1)c1ccc(-c2cnc(C3CC3)o2)cc1
inactive: NCI-H23 lung 33.8% | NCI-H226 lung 41.9% | NCI-H322M lung 46% | HOP-62 NSCLC 29% | NCI-H460 lung 12.6% | HOP-92 NSCLC 49% | NCI-H522 lung 24.7% | A549/ATCC NSCLC 50.3% | 786-0 renal 41.7% | COLO 205 colon 12% | DU-145 prostate 19.5% | MALME-3M melanoma 49.4% | MDA-MB-231 breast 44.8% | SF-268 CNS 59.4% | SF-295 CNS 12.2% | SF-539 CNS 10.9% | UACC-257 melanoma 69.9% | M14 melanoma 20.9%
active: K-562 leukemia 9.83% | RXF 393 renal 2.46%
